Data reported in PubChem BioAssay (EPA / NIEHS).
Several values for one entry are separate records, joined by “and”; a condition that tells them apart may be missing. Identical values can stand only once. Some structures have more than one record in an assay (separate samples or runs), and their calls can disagree. Activity calls are given as the source filed them. The calls were made as follows: active = hit-call score of the fitted dose curve at least 0.9, where 1 is the maximum; inactive = score below 0.9.

assay: ATG_NRF2_ARE_CIS: Attagene CIS-FACTORIAL HepG2 Assay for human Nuclear Factor Erythroid 2 Related Factor 2 (NFR2) response to Antioxidant Response Elements (ARE) (AID 2282992); conditions: HepG2 Attagene ARE/NRF2 reporter, transcription factor activity; actives raise or lower the signal
Protocol: ATG_CIS is a cell-based, multiplexed-readout assay that uses HepG2, a human liver cell line, with measurements taken at 24 hours after chemical dosing in a 24-well plate.ATG_NRF2_ARE_CIS is one of 52 assay component(s) measured or calculated from the ATG_CIS assay. It is designed to make measurements of mRNA induction, a form of inducible reporter, as detected with fluorescence intensity signals by Reverse transcription polymerase chain reaction (RT-PCR) and Capillary electrophoresis technology.Data from the assay component ATG_NRF2_ARE_CIS was analyzed into 1 assay endpoint. This assay endpoint, ATG_NRF2_ARE_CIS, was analyzed with bidirectional fitting relative to DMSO as the negative control and baseline of activity. Using a type of inducible reporter, measures of mRNA for gain or loss-of-signal activity can be used to understand the reporter gene at the transcription factor-level as they relate to the gene NFE2L2. Furthermore, this assay endpoint can be referred to as a primary readout, because this assay has produced multiple assay endpoints where this one serves a reporter gene function. To generalize the intended target to other relatable targets, this assay endpoint is annotated to the dna binding intended target family, where the subfamily is basic leucine zipper.
Human liver HepG2 cells are transiently transfected with multiple reporter transcription units (MRTUs) in 6-well plates using FuGene 6 reagent (Roche; 3 ml FuGene/1 mg DNA). The MRTU constructs are regulated by a cis-regulating element (promoter). […] A major difference between the CIS and TRANS system is that in CIS activities of endogenous TFs are measured, whereas the TRANS assay evaluates changes in activities of exogenous, chimeric NR-Gal4 proteins. […] At the end of 24 hour incubation, total RNA was isolated using TriZol reagent (Invitrogen). The isolated RNA is then reverse-transcribed using oligo(dT) primer and Mo-MLV reverse transcriptase (Invitrogen) with DNAse I (Ambion) treatment for 30 min. The one-tenth of the produced cDNA was amplified by PCR using Taq DNA polymerase (Invitrogen) and two reporter sequence-specific primers. The PCR products were fluorescently labeled by primer extension with 6-arboxyfluorescein (6-FAM) 5'-labeled reporter sequence-specific primer (2 min at 95 C, 20 s at 68 C and 10 min at 72 C) and these products were digested with 5U of HpaI (New England Biolabs) for 2h at 37 C. The fragments were purified using Qiaquick PCR columns (Qiagen), analyzed on an ABI 3130xL genetic analyzer (Applied Biosystems) with peak positions identified by using a set of X-rhodamine (ROX)-labeled MapMarker1000 molecular weight standards (BioVentures). The raw capillary electrophoresis data was processed using Attagraph software (Attagene).

SMILES | outcome | AC50
C=CC(F)(F)C(F)(F)C(F)(F)C(F)(F)F | inactive | –
CCCCCc1ccc(O)cc1 | – | 17.6 µM (active)
FC(F)(F)C(F)(F)C(F)(F)C(F)(F)I | inactive | –
NNc1nc(-c2ccc([N+](=O)[O-])cc2)cs1 | – | 1.95 µM (active)
CCCC=O | inactive | –
O=C(NO)c1ccccc1 | inactive | 16.2 µM (active) and 18.5 µM (active)
Cc1ccc(C)c(S(=O)(=O)O)c1 | inactive | –
CCCCCCCCCCCC(=O)O | inactive | 100 µM (active)
O=C(F)C(F)(F)C(F)(F)C(F)(F)C(F)F | inactive | –
O=C(CC(=O)C(F)(F)C(F)(F)C(F)(F)F)c1cccs1 | – | 12.9 µM (active) and 20.2 µM (active)
CC(C)(C)C1CCCCC1O (stereo unspecified) | inactive | –
Cc1ccccc1C(OCCN(C)C)c1ccccc1 (stereo unspecified) | inactive | 71.4 µM (active)
O=C(F)C(F)(F)C(F)(F)C(F)(F)C(=O)F | inactive | –
c1cc2cccc3c4cccc5cccc(c(c1)c23)c54 | – | 19.8 µM (active)
CC1CNCC(C)O1 (stereo unspecified) | inactive | –
COc1cc(OC)nc(NC(=O)NS(=O)(=O)Nc2ccccc2C(=O)N(C)C)n1 | inactive | –
C[N+](C)(CCCNS(=O)(=O)CCC(F)(F)C(F)(F)C(F)(F)C(F)(F)C(F)(F)C(F)(F)F)CC(=O)[O-] | – | 0.00659 µM (active)
CC(O)COc1ccccc1 (stereo unspecified) | inactive | –

SMILES | outcome | AC50
Cn1sccc1=O | – | 161 µM (active)
NNC(=O)CCCCC(=O)NN | inactive | –
C=C(c1ccc(C(=O)O)cc1)c1cc2c(cc1C)C(C)(C)CCC2(C)C | inactive | –
CCCCCCCCCCCC[N+](C)(C)Cc1ccccc1 | inactive | 9.38 µM (active)
OCC(F)(F)C(F)(F)C(F)(F)C(F)(F)C(F)(F)C(F)(F)C(F)(F)C(F)(F)C(F)(F)C(F)(F)C(F)(F)F | – | 55.4 µM (active)
CCCCCCCCCCCCCCCCCC[N+](C)(C)Cc1ccccc1 | – | 12.6 µM (active)
O=C(Nc1cccc([N+](=O)[O-])c1)c1cc2ccccc2cc1O | – | 1.37 µM (active)
COC(=O)C(F)(F)C(F)(F)C(F)(F)F | inactive | –
Nc1ccc(O)c(C(=O)O)c1 | inactive | –
CCCCc1ccc2ccccc2c1S(=O)(=O)O | – | 8.84 µM (active)
CCCCC(CC)C(=O)OCCOCCOCCOCCOC(=O)C(CC)CCCC (stereo unspecified) | – | 100 µM (active)
CCCCCCC(C)(C)C(=O)O | – | 117 µM (active)
FC(F)(F)C(F)(F)C(F)(F)Br | inactive | –
COc1cc([N+](=O)[O-])ccc1N | inactive | –
C=CC(=O)OCCN(CC)CC | – | 144 µM (active)
CC1CCC(C(=O)O)CC1 (stereo unspecified) | inactive | –
CCc1cccc(CC)c1N(COC)C(=O)CS(=O)(=O)O | inactive | –
c1cnc2c(c1)ccc1cccnc12 | inactive | 3.04 µM (active)
